# MEX-5 binding = C. elegans MEX-5 TCR-2 RNA binding activity | Q9XUB2 | MEX-5/FITC-TCR2 RNA binding, fluorescence polarization; stronger effect = lower value | activity score (negative = inhibition of binding), % at 10 µM | AID 1832 | hit rate 0.38% among 300,000;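 active = inhibition past about -25% in most replicates, and total fluorescence under double the plate's negative control median, limit read from the data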;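 also: 0% = DMSO and -100% = 5 µM competing unlabeled TCR2 RNA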
# E coli Lon inh = E. coli protease La inhibition; P0A9M0; purified E. coli Lon protease, fluorescence polarization; inhibition, % at 7.94 µM; hit rate 0.42% among 360,000; AID 602123; in the data active = inhibition above about 13%, passing the limit was not always enough;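 also: 0% = enzyme with probe and DMSO and 100% = no enzyme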
# Target sequence (P0A9M0 whole entry, looked up): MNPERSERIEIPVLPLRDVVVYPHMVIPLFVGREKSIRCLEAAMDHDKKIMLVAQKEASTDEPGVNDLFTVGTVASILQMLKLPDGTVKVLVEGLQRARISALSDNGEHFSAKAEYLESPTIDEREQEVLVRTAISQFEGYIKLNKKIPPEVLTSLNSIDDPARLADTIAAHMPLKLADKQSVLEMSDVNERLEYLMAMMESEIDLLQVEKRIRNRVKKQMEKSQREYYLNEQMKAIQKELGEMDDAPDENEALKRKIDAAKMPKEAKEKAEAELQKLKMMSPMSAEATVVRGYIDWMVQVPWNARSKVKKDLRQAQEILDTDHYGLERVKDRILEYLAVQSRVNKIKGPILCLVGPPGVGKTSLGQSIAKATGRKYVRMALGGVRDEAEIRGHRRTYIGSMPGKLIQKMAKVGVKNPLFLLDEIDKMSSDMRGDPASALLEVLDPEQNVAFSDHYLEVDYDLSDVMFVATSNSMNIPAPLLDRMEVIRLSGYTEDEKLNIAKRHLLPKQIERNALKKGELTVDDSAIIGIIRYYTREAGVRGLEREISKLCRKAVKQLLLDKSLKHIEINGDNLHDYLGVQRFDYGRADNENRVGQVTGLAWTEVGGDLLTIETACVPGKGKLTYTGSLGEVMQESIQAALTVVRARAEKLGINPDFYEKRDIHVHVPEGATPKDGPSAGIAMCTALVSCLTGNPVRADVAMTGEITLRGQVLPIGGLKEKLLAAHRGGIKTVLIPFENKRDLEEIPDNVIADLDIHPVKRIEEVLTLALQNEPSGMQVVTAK
# EBV gp42 block = EBV gp42 inhibition. Fluorescence polarization binding assay, mP read-out. inhibition, % (tested at 21.74 µM). hit rate 0.42% among 220,000. AID 1085; in the data active = inhibition above about 50%
# Bcl-xL primary = blocks human Bcl-xL binding to Bim BH3 peptide | AID 2129 | hit rate 0.7% among 320,000 | Q07817 | inhibition, % at 10.9 µM | GST-Bcl-xL / FITC-Bim BH3 peptide fluorescence polarization;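 active = inhibition above the mean of all tested compounds plus 3 SD, cutoff set per campaign, cut at about 30% in these data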;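 also: 0% = DMSO wells and 100% = unlabeled Bim-BH3 peptide competitor; inhibitors lower millipolarization by displacing the labeled peptide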
# GLD-1 RNA inh = GLD-1-TGE RNA interaction inhibition (C. elegans); Q17339; purified GLD-1 + fluorescein TGE RNA, fluorescence polarization; inhibition, % at 5.96 µM; hit rate 0.44% among 320,000; AID 2280;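 active = percent inhibition above a per-plate cutoff, the plate mean of test compounds plus 3 SD, cut at about 30% in these data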;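 also: 0% = DMSO wells with GLD-1 and probe and 100% = wells lacking GLD-1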
# MCL1-BIM inh = inhibitors of human MCL1 binding to BIM-BH3 peptide | inhibition, % at 10.9 µM | hit rate 0.68% among 320,000 | GST-MCL1 / FITC-Bim-BH3 fluorescence polarization;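 active = inhibition above the mean inhibition of all tested compounds plus 3 SD, set per campaign, cut at about 40% in these data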;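 also: 0% = DMSO wells and 100% = unlabeled Bim-BH3 peptide control; higher means more loss of mP so more displacement of Bim peptide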
# The depositor's hits bear a star; u = inconclusive; x = no result shown. A selection: hits, their analogues and other compounds. The true share with any hit is near 1.5%.
SMILES,MEX-5 binding,E coli Lon inh,EBV gp42 block,Bcl-xL primary,GLD-1 RNA inh,MCL1-BIM inh
CNS(=O)(=O)c1cc2c3c(cccc3c1)C(=O)NC2=O,1,-4,8,32*,2,21
CCOc1ccc(N2C(=O)S/C(=C\c3cccn3C)C2=O)cc1,-30*,-26,-10,-4,0,-14
CC(=O)CSc1nc2ccccc2o1,2,0,-16,1,8,5
CCSC1=NCCN1S(=O)(=O)c1ccccc1,0,2,-25,4,4,-2
CCC(=O)Nc1nnc(C)s1,0,-3,-3,x,x,x
N#Cc1ccccc1CN1C(=O)S/C(=C/c2cccn2-c2ccc(C(=O)O)cc2)C1=O,1,-11,-1,3,1,20
O=C(O)CSc1nc2sc3c(c2c(=O)n1Cc1ccccc1)CCCCC3,-2,-1,x,7,2,6
CSCCC(NC(=O)c1ccc(Cl)cc1)C(=O)O (stereo not given),-3,-4,-1,-3,6,-6
CN(C)S(=O)(=O)c1cccc(NC(=S)N/N=C/c2ccc(O)c(O)c2O)c1,-48*,15,-6,x,x,x
Cc1cccc(C)c1NC(=O)C(C)N1CCCC1 (stereo not given),1,-3,x,4,8,0
COc1ccccc1C(CC(=O)Nc1ccc(C)c(C)c1)c1ccc(OC(C)C)cc1 (stereo not given),2,-10,-7,6,12,0
O=C(OC(C(=O)Nc1ccc(Cl)cc1C(F)(F)F)c1ccccc1)C1=COCCO1 (stereo not given),x,6,4,-2,-1,-5
Oc1ccc(/C=N\Nc2cc(N3CCOCC3)nc(N3CCOCC3)n2)c(O)c1,-8,7,-22,5,3,8
CC(=O)[C@H]1[C@H](c2cccc(Cl)c2)C(C#N)(C#N)[C@@H]2c3ccccc3C=CN21,-3,x,22,31*,34*,26
Cc1noc(/C=C/N(C)C)c1S(=O)(=O)N1CCCC(C(=O)NC2CCCCC2)C1 (stereo not given),4,-30,-13,-13,-13,-15
Cc1cc(NC(=O)CSc2nnc(C3COc4ccccc4O3)o2)no1 (stereo not given),2,-3,-9,-2,2,6
O=C1C2C3C=CC(C4CC34)C2C(=O)N1/N=C/c1ccc(-c2ccc(Cl)cc2[N+](=O)[O-])o1 (stereo not given),2,5,10,16,15,18
CC(=O)Nc1ccc2sc(C)nc2c1,x,-5,-13,6,0,3
COC/C=C/C1=CC2=CC(=O)C(C)(O)C(=O)C2=CO1 (stereo not given),-47*,x,x,13,3,64*
COc1ccc(C(C#N)=Cc2ccc(OC)c(OC)c2)cc1,x,-4,x,x,x,x
COc1ccc(CCNc2cc(C)nc3c(-c4ccccc4)c(C)nn23)cc1OC,-4,9,14,3,3,1
CCc1ccc(NC(=O)C2CCN(S(=O)(=O)c3cnc[nH]3)CC2)cc1,-1,11,x,5,6,-2
CCN(CC)c1nc2ccccc2nc1C(C#N)C(=O)NCCc1ccccc1 (stereo not given),u,-10,78*,1,-2,-5
COc1ccc(CNC(=O)c2cnc3cc(C)ccn3c2=O)cc1,-28*,-6,-9,4,-20,5
CC1(C)Cc2c(cnn2-c2cccc(F)c2)C(NC(=O)CSc2ccccn2)C1 (stereo not given),-44*,-3,x,6,-1,5
SMILES,MEX-5 binding,E coli Lon inh,EBV gp42 block,Bcl-xL primary,GLD-1 RNA inh,MCL1-BIM inh
Cc1ccc(C2NC(=O)c3c(sc4c3CCN(C)C4)N2)o1 (stereo not given),-10,-4,-5,40*,5,37
O=C(NNC(=O)c1cnccn1)c1cccc([N+](=O)[O-])c1,-61*,-5,-3,4,-2,4
CNC(=O)/C=C1\NC(C)(C)Cc2ccccc21,2,-1,-19,1,-4,-3
COc1ccc2c(c1)c(=O)c(C(=O)c1ccc(C)cc1)cn2CC(=O)Nc1ccc(F)cc1,1,-7,-8,6,10,10
O=C(OCc1ccc(C(=O)c2ccccc2)cc1)c1cccc(-c2nnc(-c3ccccc3)o2)c1,x,16*,-5,0,-1,-3
Cc1cc(O)ccc1Nc1nc(-c2cccs2)cs1,-1,-4,9,9,0,9
Oc1oc(-c2ccccc2)nc1C=Nc1cccc2ccccc12,-2,-7,75*,2,1,-5
N#CCN1CCC(c2cc(-c3ccco3)n[nH]2)CC1,-1,x,-6,38*,29,33
Cc1noc(C)c1C(=O)N1CCC(Cc2ccccc2)CC1,1,-10,-3,-4,8,-8
Cc1ccc(NCN2C(=O)C3C4C=CC(C4)C3C2=O)cc1 (stereo not given),3,2,-1,2,4,0
CN(C)c1cccc2c1c(NS(=O)(=O)c1cn(C)cn1)nn2C,-30*,-3,x,16,6,9
CC1CCCN(c2nc3ccccc3nc2C(C#N)S(=O)(=O)c2cccs2)C1 (stereo not given),-50*,-10,-1,22,9,18
CCOc1ccc(S(=O)(=O)Nc2cc(SCC(=O)O)c(O)c3ccccc23)cc1,-51*,24,x,x,x,x
CCCNC(=O)c1c(N)n(-c2ccc3c(c2)OCO3)c2nc3ccccc3nc12,-1,10,-18,9,10,5
CC(=O)c1ccc2cccc3c2c1N=CN3C,-6,-13,16,33*,13,28
CC(=O)NC(c1cccc(F)c1)c1nc(-c2ccc3ccccc3c2)cs1 (stereo not given),x,-12,x,x,x,x
CCOC(=O)c1c(-c2ccccc2)csc1NC(=O)/C(C#N)=C/c1ccc(OC)c(OC)c1,-43*,-5,-29,-7,-9,-11
CCOc1c(C=C(C#N)C#N)c2ccccc2n1CC,-39*,-4,2,3,-4,16
O=C(N/N=C/c1cc(Cl)cc([N+](=O)[O-])c1O)NC12CC3CC(CC(C3)C1)C2,2,-13,52*,0,5,12
O=[N+]([O-])c1cc(/C=N\Nc2nccs2)ccc1O,-100*,x,93*,x,x,x
Clc1ccc(-c2nnc3sc(-c4ccc(Br)o4)nn23)cc1,x,11,-13,25,58*,36
C#CCOCCOCCOCCNc1nc(N2CCN(C(=O)[C@H](CCC(=O)O)n3cc(C(N)CO)nn3)CC2)nc(N2CCN(C(=O)[C@H](Cc3cc4ccccc4[nH]3)n3cc(C(N)[C@H](C)CC)nn3)CC2)n1 (stereo not given in full),1,-10,-10,3,3,9
Oc1cc2c(cc1O)C(c1ccccc1)CNCC2 (stereo not given),-30*,9,x,19,1,13
Cc1ccc(SCc2cc(=O)n3ccsc3n2)c(C)c1,1,x,2,3,6,9
CC(C)(Oc1cccc2ccccc12)C(=O)O,0,-2,-17,1,1,6

# Screening results as filed in PubChem BioAssay.
